Source: PubChem (National Center for Advancing Translational Sciences (NCATS))
KDM5B inh – inhibitors of human KDM5B histone demethylase. Potency, µM (top dose mostly 57.7 µM), most hits filed as inhibitors. AID 1347165. Q9UGL1. 2.6% of 220,000 active. KDM5B demethylase, FDH-coupled NADH fluorescence (FDH is formaldehyde dehydrogenase); active means well fitted inhibition curve with a large enough effect; further: 0% is about no effect; nearly all actives have a fitted effect of over 70% in size
Target sequence (Q9UGL1 whole entry, looked up): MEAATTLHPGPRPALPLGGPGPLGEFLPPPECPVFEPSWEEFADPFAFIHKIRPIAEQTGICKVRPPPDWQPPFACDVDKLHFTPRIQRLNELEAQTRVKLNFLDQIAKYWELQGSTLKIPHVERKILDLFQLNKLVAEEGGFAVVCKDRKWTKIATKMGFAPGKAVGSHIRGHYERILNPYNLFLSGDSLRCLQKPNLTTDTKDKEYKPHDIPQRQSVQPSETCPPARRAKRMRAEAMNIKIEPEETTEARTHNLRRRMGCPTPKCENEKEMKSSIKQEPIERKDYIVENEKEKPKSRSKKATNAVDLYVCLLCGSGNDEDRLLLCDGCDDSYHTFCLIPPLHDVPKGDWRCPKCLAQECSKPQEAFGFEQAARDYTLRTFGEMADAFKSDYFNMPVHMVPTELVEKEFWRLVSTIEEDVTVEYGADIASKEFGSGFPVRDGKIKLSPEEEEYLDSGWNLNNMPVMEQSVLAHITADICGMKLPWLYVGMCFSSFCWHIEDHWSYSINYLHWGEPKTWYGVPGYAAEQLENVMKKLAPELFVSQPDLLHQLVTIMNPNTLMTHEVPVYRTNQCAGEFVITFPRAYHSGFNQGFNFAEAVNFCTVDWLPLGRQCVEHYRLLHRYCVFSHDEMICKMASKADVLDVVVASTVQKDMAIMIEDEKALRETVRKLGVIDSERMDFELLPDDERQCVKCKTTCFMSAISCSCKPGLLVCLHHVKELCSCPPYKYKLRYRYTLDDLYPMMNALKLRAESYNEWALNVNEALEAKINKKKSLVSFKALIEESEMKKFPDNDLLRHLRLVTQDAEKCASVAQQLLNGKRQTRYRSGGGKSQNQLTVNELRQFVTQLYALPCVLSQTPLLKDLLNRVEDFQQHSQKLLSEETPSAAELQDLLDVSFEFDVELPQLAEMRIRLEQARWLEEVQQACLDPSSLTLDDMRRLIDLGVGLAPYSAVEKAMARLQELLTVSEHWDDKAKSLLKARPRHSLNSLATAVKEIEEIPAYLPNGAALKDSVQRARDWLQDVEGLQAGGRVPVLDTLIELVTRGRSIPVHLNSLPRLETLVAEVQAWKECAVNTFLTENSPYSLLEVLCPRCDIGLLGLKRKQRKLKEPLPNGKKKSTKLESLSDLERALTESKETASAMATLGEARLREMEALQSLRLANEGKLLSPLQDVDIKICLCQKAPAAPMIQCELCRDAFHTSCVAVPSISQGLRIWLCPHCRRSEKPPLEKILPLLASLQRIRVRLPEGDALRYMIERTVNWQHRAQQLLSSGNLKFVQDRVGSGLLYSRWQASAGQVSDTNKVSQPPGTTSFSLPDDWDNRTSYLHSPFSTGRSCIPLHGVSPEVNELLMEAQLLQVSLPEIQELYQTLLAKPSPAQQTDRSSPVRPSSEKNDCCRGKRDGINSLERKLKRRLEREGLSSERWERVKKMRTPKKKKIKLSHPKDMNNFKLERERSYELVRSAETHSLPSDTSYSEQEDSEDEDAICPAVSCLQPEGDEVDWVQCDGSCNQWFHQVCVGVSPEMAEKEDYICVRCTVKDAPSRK
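Here, H3K4me3 peptide (12.5 µM in substrate mix) is demethylated by KDM5BΔAP, 200 nM final, after 10 min compound exposure. Formaldehyde product is coupled through FDH (0.25 U/mL in mix) to NADH fluorescence; 30-min ΔRFU feeds dose-response curves.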
Active calls of the source: *; i = inactive. This is one part of a sample in which hits are shown more often than they occur. Potency means the concentration at half of the fitted maximal effect.

SMILES	KDM5B inh
O=c1ncn(Cc2ccccc2)c2ccc(NCCOc3ccccc3)nc12	35.5µM*
CNC(=O)c1cc(-c2cnn(C)c2)cc2c1OCCN2Cc1cccnc1	39.8µM*
CC(C)Cc1nc(CN2C[C@@H]3CC[C@H](C2)N(Cc2ccccc2)C3)no1	i
COc1ccc(C(=O)NCCC2CCN(C(=O)Nc3cc(F)cc(F)c3)CC2)cc1	i
CC(C)(C)c1ccc(NC(=O)O[C@@H]2CO[C@H]3[C@@H]2OC[C@@H]3Nc2nccc(C(C)(C)C)n2)cc1	i
O=C(NCc1ccc(Cl)nc1)c1ccn2nccc2c1	i
Cn1ncc(N2CCC(NC(=O)c3ccc4c(c3)OCO4)CC2)cc1=O	i
COc1ccc(OCC2(C)COc3ccc(C(=O)NCc4cccc(F)c4)cc3N2)cc1 (centres undefined)	31.6µM*
CN(C)C[C@@H]1CN(S(C)(=O)=O)C[C@H]1NC(=O)c1ccc(Cl)cc1	i
O=c1ncn(CC2CC2)c2ccc(-c3ccoc3)nc12	31.6µM*
Cc1ccc(NC(=O)N2CCc3c(c4ccccc4n3C)C2)cc1C	31.6µM*
COc1cccc(C(=O)N2CCC3(CC2)CN(c2ccncn2)CC3CO)c1C (centres undefined)	i
CN(CC(=O)NC1CC1)C(=O)CSc1nnc(-c2ccc(Cl)cc2)n1C	i
Cc1cccc(CN2CCc3ncc(C(=O)NCCN4CCNC4=O)n3CC2)c1	i
Cc1cn2nc(C(=O)NCc3ccccc3Cl)cc2c(N2CCCC2)n1	i
O=C(NC[C@H]1O[C@@H](CC(=O)N2CCN(c3ccc(F)cc3)CC2)[C@H](O)[C@@H]1O)c1ccccc1	i
Cc1noc(C)c1-c1cc2c(cc(C)n2CCN(C)C)c(-c2ccc(CO)cc2)n1	25.1µM*
CC(C)c1ccc(CN(C)CC(=O)NC(N)=O)cc1	i
O=C(Nc1ccccc1)N1CCc2c(c3ccccc3n2CC2CC2)C1	31.6µM*
O=C(NC1CCCCC1)N1CCC(Cc2nncn2CC2CC2)CC1	i
Cc1ccc(-c2nc3ccccc3c(C(=O)O)c2C)cc1	i
Fc1ccc(OCc2ncc(-c3ccccc3)o2)c(Br)c1	i
Cc1ccc(-c2noc(-c3ccc(Br)o3)n2)cc1	i
CNC(=O)c1cnc2c(c1)N(C(=O)Cc1ccc(C(C)C)cc1)CCC2	i
O=C(CCC[C@@H]1[C@H]2CCCN3CCC[C@@H](CN1Cc1ccccc1)[C@@H]23)NCc1ccncc1	i
SMILES	KDM5B inh
CCCn1nc(-c2nn3c(-c4cc(F)ccc4F)nnc3s2)cc1C	i
COc1ccc(Cn2c(C3CCN(C(=O)c4ccc(C)s4)CC3)n[nH]c2=O)cc1	i
CC(NC(=O)Cn1cnc(C#N)n1)c1ccc(-c2ccccc2)cc1 (centres undefined)	i
Cn1cc(-c2ccncc2)cc1C(=O)NC1CCN(Cc2ccccc2)CC1	i
COc1ccc(-c2noc([C@@H]3C[C@@H](O)CN3Cc3cc4ccccc4o3)n2)cc1	31.6µM*
CCN(CC)CCCCC(C(N)=O)c1ccccc1 (centres undefined)	i
Cc1cccc(CNC(=O)c2cc3c(=O)[nH]c(C)cn3n2)c1	i
O=C(Nc1ccc(-c2nc3ccccc3o2)cc1)C1CCCC1	i
COc1ccc2oc(-c3ccc(NC(=O)c4ccccc4OC)cc3)nc2c1	i
CC(C)(C)CC(=O)N1C[C@@H](CO)[C@H](c2nc(-c3ccncc3)no2)C1	i
CC(C(=O)Nc1cccc(Cl)c1Cl)N1CCN(c2ccccc2O)CC1 (centres undefined)	i
CCn1nc(C(=O)Nc2ccc(Cl)cc2C)c2ccccc2c1=O	i
CN(C)CCNC(=O)C1(C)CN(Cc2ccccc2)Cc2ccc(N3CCOCC3)nc21 (centres undefined)	35.5µM*
COc1ccc(C(=O)Nc2ncc(-c3ccc(OC)nc3)c3c2OCC3)cc1	i
O=C(c1ccc(-c2ncc3cnc(-c4ccccc4)cn23)cc1)N1CCS(=O)(=O)CC1	35.5µM*
COc1ccccc1Nc1nc2nccc(-c3ccncc3)c2c(=O)[nH]1	i
COc1ccc(-c2nccc3c(=O)cc(-c4cccnc4)oc23)cc1OC	i
COc1ccc(OCC(=O)N2CCC[C@H]2c2nc(-c3ccccc3)no2)cc1	i
COc1ccc(CN2C[C@H]3CN(Cc4ccc(C)cc4)CCN3C2=O)cc1	i
Cc1nc(CSCC(=O)NCc2cccs2)cs1	i
COc1ccc(CNC(=O)c2cnc3c(cnn3C(C)C)c2)cc1	i
CC(C)c1cc(C(=O)N2CCN(C)[C@@H]3CS(=O)(=O)C[C@@H]32)nc2ncnn12	i
Cc1ccc(C(c2cccc(Br)c2)c2cn(C)c3ccccc23)s1 (centres undefined)	i
COC(=O)c1c(NC(=O)CSc2ncnc3ccccc23)sc2c1CCCC2	i
CCn1c(C2CCN(C(=O)c3cc(F)cc(F)c3)CC2)nn(C)c1=O	i
SMILES	KDM5B inh
O=C(c1ccccc1)N1CCC2(CC1)CC(=O)N(c1ccccc1)c1ccccc1O2	i
COc1ccc(NCc2nc3scc(-c4cccs4)c3c(=O)[nH]2)cc1	i
COc1ccc(C(=O)NCC2Cn3cccc3C(=O)N2Cc2ccccc2)cc1OC (centres undefined)	i
O=C(c1nc(-c2cccnc2)c2cnccn12)N1CCOCC1	i
Fc1ccc(Br)cc1-c1nc2cc3c(cc2[nH]1)OCCO3	i
Cc1cc(Cl)ccc1OCC(=O)N[C@@H]1CCOC[C@H]1OCC(=O)O	i
O=C(Nc1ccccc1Cl)N(Cc1cccc(O)c1)C1CCC(O)CC1 (centres undefined)	i
c1ccc2cc(-c3noc([C@@H]4Cc5nc[nH]c5CN4CC4CCCCC4)n3)ccc2c1	28.2µM*
COc1ccc(NC(=O)c2ccc3c(c2)C2(CCCN(C)C2)CN3Cc2cccnc2)cc1 (centres undefined)	i
Cc1n[nH]c(C)c1C(N)C(=O)N1CCCCCCC1 (centres undefined)	i
Cn1cc([C@@H](NC(=O)c2n[nH]c3c2CCC3)C2CC(O)C2)cn1 (some centres undefined)	i
CCn1ccnc1CN1CCCC12CCN(c1ccc(C(F)(F)F)cn1)CC2	20µM*
O=C(NCC1CCCO1)c1cc2n(n1)CC(c1ccc(Br)cc1)OC2 (centres undefined)	i
O=C(NC1CCC(c2ccccc2)CC1)C1CC2CCCC(C1)C2=O (centres undefined)	i
Cc1ccc(CCC(=O)Nc2cnc3ccccc3c2)cc1	i
CCCNC(=O)C1COC2(CCN(C(=O)CC)CC2)N1C(=O)c1cccc(OC)c1 (centres undefined)	i
CCCCN(CC)C(=O)c1csc(Nc2ccccc2C)n1	i
O=C(NC1CCN(c2cc(-c3cccs3)[nH]n2)C1)c1cccc(OC(F)(F)F)c1 (centres undefined)	5.01µM*
Cc1ccc(C#N)c(N2CCC3(CC2)CC(c2ccccc2)C(=O)N3C)n1 (centres undefined)	28.2µM*
O=C(Nc1ccc(I)cc1)C1CC2CCC1C2 (centres undefined)	i
